# About 79,000 compounds went through this panel and 15% of them were active in at least one assay; those are over-represented in the sample as a whole. Unmarked numbers belong to inactive results. Active and inactive are the calls of the source. Cut-off read from the data, not from the text of the source: active = growth inhibition above about 70%; inactive = the rest.
# Key:
# [1] = NCI Yeast Anticancer Drug Screen. Data for the rad50 strain (AID 155);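 note: 0% = growth of vehicle-only cultures of the same strain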; details: S. cerevisiae rad50 strain growth inhibition, active compounds read high
# Outline: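 Readout: growth inhibition relative to vehicle-treated cultures. Compound exposure was carried out in a genetically defined yeast strain deficient in DNA damage repair.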
# [2] = NCI Yeast Anticancer Drug Screen. Data for the mec2-1 strain (AID 157); details: S. cerevisiae mec2-1 strain, active compounds read high
# Outline: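 Test agents were screened against the mec2-1 yeast strain, with defined DNA repair or cell cycle alteration. Growth was scored as inhibition against vehicle-only controls.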
# [3] = NCI Yeast Anticancer Drug Screen. Data for the sgs1 mgt1 strain (AID 161);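 note: 0% = growth of cultures given vehicle only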; details: S. cerevisiae sgs1 mgt1 strain, active compounds read high
# Outline: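 Test agents were incubated with a DNA-repair-mutant yeast strain. Growth was then read and compared against vehicle-treated controls.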
# [4] = NCI Yeast Anticancer Drug Screen. Data for the cln2 rad14 strain (AID 165);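 note: 0% = growth equal to vehicle treated cultures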; details: S. cerevisiae cln2 rad14 strain, active compounds read high
# Outline: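 Growth of compound-exposed yeast (cln2 rad14 genotype) measured and expressed as inhibition relative to vehicle.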
# [5] = NCI Yeast Anticancer Drug Screen. Data for the bub3 strain (AID 167); details: S. cerevisiae bub3 mutant strain, active compounds read high
# Outline: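 Readout: yeast growth inhibition, expressed relative to vehicle-only wells. The test organism is a mutant strain from a panel with lesions in DNA repair or checkpoint genes.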
# [6] = NCI Yeast Anticancer Drug Screen. Data for the mlh1 rad18 strain (AID 175); details: S. cerevisiae mlh1 rad18 strain growth inhibition, active compounds read high
# Outline: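 In this whole-cell yeast screen, a strain with altered DNA damage repair is challenged with compound, and its growth is measured against matched vehicle-treated controls.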
# [7] = at 5.0 µM (retest, dose inferred, filed as 0.5)
# [8] = at 50.0 µM (retest, dose inferred, filed as 5.0)
Structure (SMILES),"growth inhibition [1, 7]","growth inhibition [1, 8]",growth inhibition ([1]; at 50.0 µM),"growth inhibition [2, 7]","growth inhibition [2, 8]",growth inhibition ([2]; at 50.0 µM),"growth inhibition [3, 7]","growth inhibition [3, 8]",growth inhibition ([3]; at 50.0 µM),"growth inhibition [4, 7] [%]","growth inhibition [4, 8]",growth inhibition ([4]; at 50.0 µM),"growth inhibition [5, 7]","growth inhibition [5, 8]",growth inhibition ([5]; at 50.0 µM),"growth inhibition [6, 7] [%]","growth inhibition [6, 8]",growth inhibition ([6]; at 50.0 µM)
OC/C(=C\c1ccccc1Br)c1ccccc1Br,2%,99% (active),99% (active),7%,100% (active),99.1% (active),6%,66%,99.2% (active),0,100% (active),97.5% (active),10%,99% (active),99% (active),-10,99% (active),99% (active)
CCCCCCCCCCCCCCCCSC(=NC)NC,89% (active),99% (active),99.4% (active),98% (active),99% (active),99.2% (active),98% (active),100% (active),99.3% (active),25,99% (active),98.2% (active),84% (active),99% (active),99.1% (active),67,98% (active),98.7% (active)
COc1cccc(/C=C(\NC(=O)c2ccccc2)c2nc3ccccc3s2)c1,64%,96% (active),98.3% (active),18%,96% (active),98.2% (active),53%,97% (active),98.8% (active),13,97% (active),97.7% (active),29%,97% (active),97.4% (active),25,96% (active),98.3% (active)
NC(=O)NOC(=O)c1ccccc1,42%,97% (active),85.3% (active),6%,97% (active),87.5% (active),18%,95% (active),87.4% (active),-7,96% (active),86.8% (active),-4%,95% (active),79.2% (active),21,97% (active),96.8% (active)
NC(=O)C1(Br)C=[N+](Cc2ccccc2)CCC1 (stereo not drawn),0%,-2%,29.2%,3%,-3%,11.9%,-3%,-4%,11.8%,-2,-3%,13.9%,-2%,-6%,-3.4%,2,1%,24.4%
Cc1c2ncccc2cc2oc3ccccc3c(=O)c12,67%,9%,62.7%,24%,78% (active),14.8%,37%,6%,24.4%,16,37%,13.8%,15%,75% (active),19.9%,23,10%,68.7%

# Source: PubChem BioAssay (NCI)
